Drawing on PubChem BioAssay (NCATS), this text covers activity change, negative = inhibition and Potency for 35 compounds.

Structures are written as SMILES. Records with an inconclusive call do not appear. Calls of active or inactive are those of the source. The call rests on the fitted dose curve.
Potency means the concentration at half of the fitted maximal effect.

The nature of the assay: Primary qHTS to identify inhibitors of SARS-CoV-2 cell entry (AID 1645846). Further: nearly all actives have a fitted effect of over 45% in size. Particulars: SARS-CoV-2 pseudovirus cell entry assay, luminescence; activity change, negative = inhibition: at 57.1 µM (top of the series) unless noted. The gist of the method:
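Entry measured by luciferase signal 48 h after adding SARS-CoV-2-S pseudotyped MLV particles to HEK293-ACE2 cells preincubated 1 h with compounds. Normalisation: bald particles and spike particles.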
A general note: qHTS replaces the single test concentration by a dilution series.
For `O=C1Cc2cc(C(=O)NC3C[C@H]4CC[C@@H](C3)N4S(=O)(=O)CC3CCN(CCCC(F)(F)F)CC3)c(Cl)cc2N1` (stereo not given in full), the activity change, negative = inhibition was -20.5%.
Regarding `COC(C)(C)CCn1nc(Nc2c(C)cccc2C)c2cnc(Nc3ccc(OCCN4CCCC4)c(F)c3)nc21`, the Potency was 11.2 µM (active).
Turning to `CN1CCCN(C(=O)c2cccc(-c3ccc(/C=C4/C(=O)Nc5ccc(Cl)cc54)o3)c2)CC1`, the Potency was 1 µM (active).
Consider `CCOCOC[C@H](C[C@H](C)C(=O)NO)NC(=O)c1ccc(Oc2ccccc2)cc1`, for which the activity change, negative = inhibition was -23.9%.
Turning to `CN(C)CCNC(=O)NC[C@H]1CC[C@@H]2[C@H](O1)c1cc(C(F)(F)F)ccc1N[C@H]2c1ccccc1`, the Potency was 25.1 µM (active).
As for `Nc1nc(N)c2nc(-c3cccc(Cl)c3)c(N)nc2n1`, the activity change, negative = inhibition was determined as 1.13%.
Same read-out and setting: the value for `CNC(=O)Cn1cc(-c2ccc3c(c2)C(F)CC32NC(=O)N(CC(=O)N(Cc3ccc(F)cc3)C(C)C(F)(F)F)C2=O)cn1` (stereo not given) was -52.5%.
With `FC(F)(F)c1ccc(CNc2ccc(Cc3c[nH]c4ncccc34)cn2)cc1`, the Potency was 20 µM (active).
Take `N#Cc1cc2cc(CN3CCC(Nc4ncnc5sc(CC(F)(F)F)cc45)CC3)c(O)cc2n1Cc1cn[nH]c1`: the Potency is 17.8 µM (active).
With `COc1cc(OC)c(/C=C/S(=O)(=O)Cc2ccc(OC)c(NCC(=O)O)c2)c(OC)c1`, the activity change, negative = inhibition is -75.7%.
The same measure, in the same setting: the value for `COC1=C(OC)C(=O)C(C/C=C(\C)CC/C=C(\C)CC/C=C(\C)CC/C=C(/C)CC/C=C(\C)CC/C=C(\C)CC/C=C(\C)CC/C=C(\C)CC/C=C(\C)CCC=C(C)C)=C(C)C1=O` was -14.5%; that for `COc1nc(N)nc2c1ncn2C1OC(CO)C(O)C1O` (stereo not given) was 1.29%.
Take `Cc1nc([C@](C)(O)CO)sc1-c1cnc(N)c(O[C@H](C)c2cc(F)ccc2-n2nccn2)c1`: the Potency was 22.4 µM (active).
Same read-out and setting: the value for `C=CC(=O)Nc1cccc(Nc2nc(Nc3ccc(Oc4ccnc(C(=O)NC)c4)cc3)ncc2F)c1` was 22.4 µM (active).
In the case of `Cc1[nH]c2ccccc2c1CCNCc1ccc(/C=C/C(=O)NO)cc1`, the Potency result was “inactive”.
Take `C=CC(=O)Nc1cccc(C)c1Nc1ncc2cc(-c3c(Cl)c(OC)cc(OC)c3Cl)ccc2n1`: the activity change, negative = inhibition is -95%.
The same measure, in the same setting: next, `Cc1cccc(-c2nn3c(c2-c2ccnc4ccc(C(N)=O)cc24)CCC3)n1`: -4.65%.
With `Cc1ccc(NS(=O)(=O)c2cccc(C#N)c2)c2[nH]cc(C#N)c12`, the activity change, negative = inhibition is -10.5%.
Take `O=C(NO)c1cnc(N2C[C@H]3C[C@@H]2CN3c2cc(C(F)(F)F)ccn2)nc1`: the Potency entry was “inactive”.
Still for that read-out and setting: the value for `CN(C)C/C=C/C(=O)Nc1ccc(C(=O)Nc2cccc(Nc3ncc(Cl)c(-c4c[nH]c5ccccc45)n3)c2)cc1` was 1 µM (active).
Regarding `O=C(/C=C/c1cccnc1)NCCCCC1CCN(C(=O)c2ccccc2)CC1`, the activity change, negative = inhibition is -96.7%.
Same read-out and setting: the value for `Cc1c(NC(=O)c2cc(C(N)=O)nc3cc(F)ccc23)c(C(F)(F)F)nn1Cc1ccc(C(C)(C)C)cc1` was -95.1%; that for `CCC(=C/[C@H](C)C/C=C/C(C)=C/[C@@H](C)C(=O)[C@@H](C)[C@H](O)[C@@H](C)C/C(C)=C/C(=O)O)/C=C/[C@@H]1OC(=O)C=C[C@@H]1C` was -94.2%.
For `CNC(=O)c1ccc(Nc2ncc(C(F)(F)F)c(NCc3nccnc3N(C)S(C)(=O)=O)n2)cc1`, the Potency is 0.891 µM (active).
As to `Nc1ccc(/C=C/C(=O)NCc2cc3cc(-c4ccc(C(=O)N5CCC(F)(F)CC5)cc4)cc(-c4ccc(F)cc4)c3o2)cn1`, the activity change, negative = inhibition is -96.3%.
As to `C=CC(=O)Nc1ccc(F)c(-c2ncnc3[nH]cc(C(=O)OCC)c23)c1`, the Potency entry was “inactive”.
Regarding `N#C/C(=C1/Nc2ccccc2S1)c1ccnc(OCc2ccc(CN3CCOCC3)cc2)n1`, the activity change, negative = inhibition was -97.6%.
In the case of `O=C(NO)c1cnc(NC2(c3ccccc3)CC2)nc1`, the Potency entry is “inactive”.
As to `C[C@H]1CN(C2COC2)CCN1c1ccc(Nc2cc(-c3ccnc(N4CCn5c(cc6c5CC(C)(C)C6)C4=O)c3CO)cn(C)c2=O)nc1`, the activity change, negative = inhibition was -10.4%.
`Cc1cc(CS(=O)(=O)c2ccccc2)cc(OCc2ccc(CN3CCC[C@@H]3CO)cc2)c1`: the Potency was 12.6 µM (active).
For the compound `COc1cc2c(NC3CCN(C)CC3)nc(N3CCCN(C)CC3)nc2cc1OCCCN(C)C`, the activity change, negative = inhibition is -3.44%.
Turning to `CC(C)Oc1ccc(-c2nc(-c3cccc4c3CC[C@@H]4NCCO)no2)cc1C#N`, the Potency entry was “inactive”.
On the same count and under the same terms, the value for `CCNCCc1ccc(CN(CC)c2cc(OC)ccc2[C@@H]2CCc3cc(O)ccc3C2)cc1` was 31.6 µM (active).
For `CC(C)(C)c1[nH]cnc1/C=c1\[nH]c(=O)/c(=C/c2ccccc2)[nH]c1=O`, the activity change, negative = inhibition is -98.3%.
For `COc1nnc2ccc(N3CCC(c4ccc(OCCN5CCN(C)C(=O)[C@H]5C)cc4)CC3)nn12`, the Potency result was “inactive”.
